In PubChem BioAssay AID1345082 (National Center for Advancing Translational Sciences (NCATS), 2018):
In all, about 94,000 compounds went through this assay and about 4,000 (4.3%) were called active. About 29% were inconclusive and are not listed. Many of the other results were omitted from the sample, so actives are more common in it than they were. A number with no mark means an inactive call. The call rests on the fitted dose curve; in most records, active means well fitted inhibition curve with a large enough effect; inconclusive means small, poorly fitted or top-dose-only effect; inactive means no such curve, though single readings can be large or run the other way.

Assay: Cytotoxic Profiling in NIH 3T3 Cell Line of Diverse Libraries Using Quantitative High-Throughput Screening; further: nearly all actives have a fitted effect of over 55% in size
Settings: NIH 3T3 viability, CellTiter-Glo ATP luminescence, 48-72 h; series mostly up to 96.7 µM; activity change, negative = cytotoxicity: at the top concentration
Procedure, shortened: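 Luminescent ATP readout (CellTiter-Glo, 10 min RT) after 48 or 72 hr compound exposure of NIH 3T3 cells seeded at 400 cells/well in 1536-well format; quantitative HTS.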
On the % scale 0 is the no-effect control and ±100 the full control effect; potency means the concentration at half of the fitted maximal effect.

Row | Compound | activity change, negative = cytotoxicity | Potency | outcome
1 | COc1ccccc1N1CCN(C(=O)C[C@@H]2C[C@@H](C(C)C)[C@H](CO)C=C2C)CC1 | – | 100 µM (active) | –
2 | O=C(c1ccc(F)cc1)N1CCC[C@H]1c1nc(-c2ccccc2Cl)no1 | -13.6% | – | –
3 | O=C1Nc2ccc(-c3ccsc3)cc2C(=O)N2CC[C@H](NS(=O)(=O)c3cccs3)[C@@H]12 | -25.8% | – | –
4 | CNC(=O)c1cc(C2CC2)nc2onc(C3CCCN(C(=O)OC)C3)c12 (stereo unspecified) | -20.4% | – | –
5 | O=C1c2c(nc(COc3ccccc3)n2Cc2ccccc2)NCCN1Cc1cccc(Cl)c1 | – | 28.2 µM (active) | –
6 | O=C(C1CCN(Cc2ccccc2-c2cccnc2)CC1)N1CCN(Cc2ccccc2)CC1 | -38.3% | – | –
7 | CC1(CCCCc2ccccc2)COc2ccc(C(=O)N3CC[S+](=O)([O-])CC3)cc2N1 (stereo unspecified) | -27.6% | – | –
8 | Cc1cccc(Cn2c(-c3ccc(F)cc3)nc(C)c(CCO)c2=O)c1 | -20.2% | – | –
9 | O=C(Cc1cccc(Cl)c1)N1CCCN(c2ccc3nnc(C4CC4)n3n2)CC1 | – | – | inactive
10 | CCn1cc(C(=O)N2CC(COC)C3(CCNCC3)C2)cn1 (stereo unspecified) | -10.5% | – | –
11 | CCOc1ccc(-c2noc(-c3ncn4c3COC(c3ccc(OC)cc3)C4)n2)cc1 (stereo unspecified) | -16.5% | – | –
12 | O=C(C1CCC1)N1CCC(C(=O)N2CCCC2c2ccco2)CC1 (stereo unspecified) | 1.21% | – | –
13 | Cc1ccccc1CN1CCC(N2CCCC(C(=O)NC3CC3)C2)CC1 (stereo unspecified) | -0.637% | – | –
14 | Cc1cccc(C(=O)N2CCCN(c3nnc4ccccn34)CC2)c1 | -8.72% | – | –
15 | COCc1nc(CCNC(=O)Cc2c(C)noc2C)no1 | -2.43% | – | –
16 | Cc1cc2nc3n(c(=O)c2n1CC(=O)Nc1cccc(C(F)(F)F)c1)CCCC3 | -24.2% | – | –
17 | COC(=O)CNC(=O)C1CCN(Cc2ccccc2-c2ccccc2F)CC1 | -18.2% | – | –
18 | CC(C)CNc1ncnc2c1CN(C1CCC1)C(=O)CN2C | -28.4% | – | –
19 | COc1cccc(C(=O)N2CCC(Cc3nc(-c4cnccn4)no3)CC2)c1 | -14.6% | – | –
20 | COc1ccc(NC(=O)N2CCCC(Cc3noc(-c4ccccc4)n3)C2)cc1 (stereo unspecified) | – | 35.5 µM (active) | –
21 | CC(C)c1ccc(C(=O)N2C[C@@H]3CCCN4CCC[C@@H]([C@H]34)[C@H]2CCCC(=O)N2CCOCC2)cc1 | -9.71% | – | –
22 | C[S+](=O)([O-])N1CCC2(C1)N=C(c1ccccn1)C(=O)N2 (stereo unspecified) | 3.04% [at 138 µM] | – | –
23 | O=C(Cn1nc2c(cc1=O)CCCC2)NC1CCCc2c1[nH]c1c(Cl)cccc21 (stereo unspecified) | -11.9% | – | –
24 | Cc1ccc(OCc2nc(C3CCN(C(=O)c4c5c(nc6ccccc46)CCCC5)CC3)no2)cc1 | -25.4% | – | –
25 | CCOCCOC1CCN(C(=O)NCc2ccc(F)cc2)CC1 | -4.23% | – | –
26 | O=C(Nc1cccc(Cl)c1)[C@@H]1C[C@@H](c2ccc(F)cc2)N([S+](=O)([O-])c2cccnc2)C1 | – | 35.5 µM (active) | –
